The supplement of paper PMC13380429
Unmarked numbers belong to inactive results.

test system: Vero E6 infected with SARS-CoV-2; experiment: inhibition of SARS-CoV-2 cytopathic effect; higher = more antiviral protection, active = above 15; settings: 1 nM; 48 h

Row | Compound | inhibition of SARS-CoV-2 cytopathic effect
1 | NC(=O)Nc1sc(-c2ccc(F)cc2)cc1C(N)=O | 1.14%
2 | CC1(C)C[C@@H]1C(=O)N/C(=C\CCCCSC[C@H](N)C(=O)O)C(=O)O [Cilastatin Sodium] | 1.3%
3 | O=C(Nc1cccc(Cl)c1)Nc1ncc(CCNc2ncnc3ccsc23)s1 | 0.21%
4 | CCc1nn(CCCN2CCN(c3cccc(Cl)c3)CC2)c(=O)n1CCOc1ccccc1 [nefazodone] | -0.85%

same assay, conditions: 8.33 nM; 48 h

Row | Compound | inhibition of SARS-CoV-2 cytopathic effect
5 | O=C(O)c1ccc(/C=C2\SC(=S)N(c3cccc(C(F)(F)F)c3)C2=O)cc1 | -0.83%
6 | Cc1ccccc1/N=N/c1ccc(/N=N/c2c(O)ccc3ccccc23)c(C)c1 [sudan-IV] | -0.01%
7 | C[C@H]1COc2c(C3(N)CC3)c(F)cc3c(=O)c(C(=O)O)cn1c23 [pazufloxacin] | -1.82%
8 | O=C(c1cccc(Br)c1)N1CCC(N2CCCC2)CC1 | 1.79%
9 | CC[C@@H](C)Nc1cc(C(=O)N[C@H]2C[C@H]3CC[C@@H](C2)N3c2ccc(C(=O)C3CC3)cn2)c(C)cc1C(N)=O | 1.25%
10 | COc1ccc(CCNCc2ccc(OCc3ccc(Cl)nc3)c(OC)c2)cc1OC | 0.63%
11 | CC(=O)NNC(=O)N1Cc2ccccc2Oc2ccc(Cl)cc21 | 1.22%
12 | CN1CCC(=C2c3ccccc3C=Cc3ccccc32)CC1 [cyproheptadine] | -0.26%
13 | CCCn1c(=O)c2[nH]c(-c3cnn(Cc4cccc(C(F)(F)F)c4)c3)nc2n(CC)c1=O | 1.19%
14 | Cc1nc(Nc2ncc(C(=O)Nc3c(C)cccc3Cl)s2)cc(N2CCN(CCO)CC2)n1 [dasatinib] | -1.86%
15 | Cc1cc(N2CCOCC2)ccc1Nc1nc(NC2CCCCC2)c2nc[nH]c2n1 | 1.08%
16 | Clc1ccc(-c2nc3sccn3c2/C=N/OCc2ccc(Cl)c(Cl)c2)cc1 | -0.99%
17 | CCCn1c(=O)c2nc(-c3ccccc3)[nH]c2n(CCC)c1=O [1,3-dipropyl-8-phenylxanthine] | -2.62%
18 | CCOc1ccccc1C(=O)O [2-ethoxybenzoic-acid] | 3.72%
19 | Cc1cc(C)c(S(=O)(=O)n2cc(C)cc2C)c(C)c1 | -0.02%
20 | CCCCn1c(=O)c2[nH]c(C34CC5CC(CC3C5)C4)nc2n(CCCO)c1=O | 2.64%
21 | Cc1cccc(NC(=O)c2ccc(C(F)(F)F)cc2C(=O)O)n1 | 0.28%
22 | COc1ccc(C(=O)N2CCCc3cc(C4=NNC(=O)SC4C)ccc32)cc1OC (centres undefined) | 2.27%
23 | O=C(/C=C/c1ccc2ccc(C(F)(F)F)cc2n1)c1ccncc1 | 0%
24 | CC(C)=CCC/C(C)=C/CC/C(C)=C/CSc1ccccc1C(=O)O [salirasib] | 2.19%

Row | Compound | inhibition of SARS-CoV-2 cytopathic effect
25 | N=C1NC(=O)/C(=C/c2ccc(O)cc2)S1 [mirin] | 0.66%
26 | Clc1ccc(C(Cn2ccnc2)OCc2ccsc2Cl)c(Cl)c1 (centres undefined) [tioconazole] | -2.6%
27 | Cc1cnc(Nc2ccc(OCCN3CCCC3)cc2)nc1Nc1cccc(S(=O)(=O)NC(C)(C)C)c1 [fedratinib] | 1.42%
28 | O=C(O)CC/C=C\C[C@@H]1CO[C@H](c2ccccc2Cl)O[C@@H]1c1ccccc1O (racemic) | 1%
29 | COc1cc(OC)c(/C=C2/C(=O)Nc3ccccc32)c(OC)c1 | 1.86%
30 | Nc1ncnc2c1nc(Br)n2[C@@H]1O[C@@H]2COP(=O)(O)O[C@H]2[C@H]1O [8-bromo-cAMP] | 0.61%
31 | CN[C@@H](C)CCC=C(C)C [isometheptene-mucate] | 2.18%
32 | CC1(C)S[C@@H]2[C@H](NC(=O)C(C(=O)O)c3ccccc3)C(=O)N2[C@H]1C(=O)O (some centres undefined) [carbenicillin] | 1.83%
33 | NCC1(CC(=O)O)CCCCC1 [gabapentin] | 2.99%
34 | S=P(N1CC1)(N1CC1)N1CC1 [thiotepa] | 1.88%
35 | COc1cc([C@@H]2c3cc4c(cc3[C@@H](O[C@@H]3O[C@@H]5CO[C@@H](C)O[C@H]5[C@H](O)[C@H]3O)[C@H]3COC(=O)[C@H]23)OCO4)cc(OC)c1O [etoposide] | -0.79%
36 | CCN(CC)Cc1nccn1-c1ccc([N+](=O)[O-])cc1C(=O)c1ccccc1Cl [nizofenone] | 0.76%
37 | O=c1[nH]c(=O)n([C@H]2C[C@H](O)[C@@H](CO)O2)cc1Br [broxuridine] | 1.06%
38 | NCCc1cc[nH]n1 [betazole] | 1.07%
39 | COc1ncc2cc(C(=O)Nc3cc(C(=O)NCc4cccc(Cl)c4)ccc3Cl)c(=O)[nH]c2n1 | 1.46%
40 | c1ccc2c(c1)CN1CCCC1=N2 [desoxypeganine] | -3.18%
41 | NC(=O)Nc1sc(-c2ccc(F)cc2)cc1C(N)=O | -0.06%
42 | CC1(C)C[C@@H]1C(=O)N/C(=C\CCCCSC[C@H](N)C(=O)O)C(=O)O [Cilastatin Sodium] | 3.44%
43 | O=C(Nc1cccc(Cl)c1)Nc1ncc(CCNc2ncnc3ccsc23)s1 | 0.43%
44 | CCc1nn(CCCN2CCN(c3cccc(Cl)c3)CC2)c(=O)n1CCOc1ccccc1 [nefazodone] | 0.31%
